# Test results taken from PubChem BioAssay (NCATS).
# Where “and” joins values, the source holds several entries; their conditions need not be identical. Identical values can stand only once. Inconclusive results are not listed. Entries that show only a call come without a potency. Values without a mark were called inactive. Calls of active or inactive are those of the source. The call rests on the fitted dose curve; in most records, active means well fitted curve in the direction sought with a large enough effect; inconclusive means small, poorly fitted or top-dose-only effect, or another doubt; inactive means no such curve, though single readings can be large; an effect the other way counts as inactive or inconclusive. Numbered stars: 1 amine (or outer) side, 2 acyl side, 3 side chain; on linkers, the order of the positions; unused ones are H or OH. Bridge positions count the residues as written; N and C are the ends. Square brackets hold non-standard residues; d marks the D form. Peptide text beside a SMILES is read from it. I, II: the chains in the order shown. Actinocin(9to1) = Cc1c2oc3c(C)ccc(C(=O)[*:1])c3nc-2c(C(=O)[*:2])c(N)c1=O; NMeV = CN[C@H](C(=O)O)C(C)C; Sar = CNCC(=O)O
# Assays:
# [1] = tested on: Zika virus NS2B-NS3 protease (unlinked); test: Optimization of GU AMC qHTS for Zika virus inhibitors: Unlinked NS2B-NS3 protease assay (AID 1347151); conditions: recombinant ZIKV NS2B-NS3 protease, fluorogenic AMC substrate; series mostly up to 52.5 µM; further: nearly all actives have a fitted effect of over 80% in size; further: potency means the concentration at half of the fitted maximal effect
# Procedure, shortened: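 Noncovalent complex of NS2B hydrophilic domain and NS3 protease domain, 25 nM final, in 10 mM Tris-HCl pH 8.0, 0.01% Tween 20. AMC fluorescence change over 15 min at room temperature was fitted to a 4-parameter Hill equation.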
# [2] = tested on: Zika virus NS2B-NS3 protease; test: Primary screen GU AMC qHTS for Zika virus inhibitors (AID 1347154); conditions: Zika NS2B-NS3 unlinked protease, AMC fluorogenic substrate; series mostly up to 54.1 µM; further: nearly all actives have a fitted effect of over 70% in size; further: potency means the concentration at half of the fitted maximal effect
# Procedure, shortened: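 Unlinked Zika NS2B hydrophilic domain/NS3 protease domain noncovalent complex (25 nM final) in 10 mM Tris-HCl pH 8.0, 0.01% Tween 20, with AMC peptide substrate. Fluorescence (ex 340, em 450 nm) change over 15 min, room temperature; percent inhibition fitted to 4-parameter Hill equation.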
# [3] = tested on: Zika virus NS2B-NS3 protease (linked construct); test: Confirmatory screen NINDS AMC qHTS for Zika virus inhibitors (AID 1347152); conditions: Purified linked NS2B-NS3, AMC substrate fluorescence; series mostly up to 56.6 µM; further: nearly all actives have a fitted effect of over 70% in size; further: potency means the concentration at half of the fitted maximal effect
# Procedure, shortened: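 Purified NS2B-NS3 protease with NS2B hydrophilic domain linked to NS3 protease domain by flexible linker, 1 nM final in 10 mM Tris-HCl pH 8.0, 0.01% Tween 20. Compounds preincubated 15 min, room temperature; Bz-Nle-KRR-AMC 10 microM (Km 18.3 µM); 15-min fluorescence change, 4-parameter Hill fit.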
# [4] = tested on: Zika virus NS2B-NS3 protease (unlinked complex); test: Confirmatory screen GU AMC qHTS for Zika virus inhibitors (AID 1347153); conditions: Recombinant NS2B-NS3 protease, AMC substrate fluorescence; series mostly up to 57.1 µM; further: nearly all actives have a fitted effect of over 70% in size; further: potency means the concentration at half of the fitted maximal effect
# Procedure, shortened: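 Unlinked enzyme 25 nM, Tris pH 8.0/0.01% Tween 20; cpd 15 min RT, dark; + AMC substrate 10 µM (Km 18.3 µM); 340/450 nm read at t0 and 15 min; % inhibition → 4-param fit.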
# [5] = Confirmatory screen NINDS Rhodamine qHTS for Zika virus inhibitors (AID 1347161); conditions: purified enzyme assay, Rhodamine110 substrate fluorescence, 15 min; series mostly up to 114 µM; further: nearly all actives have a fitted effect of over 60% in size; further: potency means the concentration at half of the fitted maximal effect
# Procedure, shortened: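 Each compound, titrated, sat 15 min with 25 nM linked protease before 1.5 microM Rhodamine110 substrate went in. Fluorescence gain over the next 15 min, in pH 8.0 Tris with Tween 20, gave Hill-fitted curves.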
# [6] = tested on: Zika virus NS2B-NS3 protease (unlinked complex); test: Primary screen GU Rhodamine qHTS for Zika virus inhibitors: Unlinked NS2B-NS3 protease assay (AID 1347159); conditions: Recombinant ZIKV NS2B-NS3 protease, Rhodamine110 substrate fluorescence; series mostly up to 107 µM; further: nearly all actives have a fitted effect of over 60% in size
# Procedure, shortened: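 Compounds, tested up to 114 microM, were incubated for 15 minutes with 25 nM unlinked NS2B-NS3 protease at pH 8.0. Cleavage of 1.5 microM Rhodamine110 substrate was then followed by fluorescence for 15 minutes.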
# [7] = tested on: Zika virus NS2B-NS3 protease (linked construct); test: Primary screen NINDS Rhodamine qHTS for Zika virus inhibitors (AID 1347160); conditions: purified NS2B-NS3 protease, Rhodamine110 substrate fluorescence; series mostly up to 57.1 µM; further: nearly all actives have a fitted effect of over 55% in size
# Procedure, shortened: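 Percent inhibition, normalized to uninhibited and enzyme-free controls, is fitted to a 4-parameter Hill equation. Fluorescence change comes from a 15-min cleavage of 1.5 microM bis-peptide Rhodamine110 substrate by 25 nM linked NS2B-NS3 at room temperature.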
# [8] = tested on: Zika virus NS2B-NS3 protease (linked); test: 384 well plate NINDS AMC confirmatory qHTS for Zika virus inhibitors (AID 1347163); conditions: Recombinant NS2B-NS3 protease, Ac-VKTGKR-AMC fluorescence; series mostly up to 1 mM;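 further: linked protease at 5 30 or 60 nM final depending on run; fluorescence of AMC released from Ac-VKTGKR-AMC peptide cleaved by the protease; top concentration of the series differs between compounds; nearly all actives have a fitted effect of over 50% in size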
# Procedure, shortened: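 Linked protease 5/30/60 nM final; cpds up to 1 mM final, ~15 min preinc. Substrate Ac-VKTGKR-AMC 30 microM final. RT, dark, 25 min; FI ex 355/em 460; normalized to no-enzyme/no-inhibitor ctrls.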
# [9] = Confirmatory screen GU Rhodamine qHTS for Zika virus inhibitors qHTS (AID 1347157); conditions: purified enzyme assay, Rhodamine110 substrate fluorescence, 15 min; further: potency means the concentration at half of the fitted maximal effect; nearly all actives have a fitted effect of over 70% in size
# Procedure, shortened: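 Percent inhibition derives from the 15-min fluorescence change (ex 480, em 540 nm), normalized to no-enzyme and no-inhibitor wells. Reactions contained 25 nM NS2B-NS3 complex and 1.5 microM substrate in 10 mM Tris-HCl pH 8.0.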
# [10] = ZIKV-mCherry secondary qHTS for Zika virus inhibitors (AID 1347158); conditions: Vero cells, ZIKV-mCherry infection imaging, 48-72 h; series mostly up to 32.6 µM; further: potency means the concentration at half of the fitted maximal effect
# Description: Assay Submitters (PI): Avindra Nath, Ph.D., National Institute of Neurological Disorders and Stroke (NINDS), Bethesda, MD Radhakrishnan Padmanabhan, Ph.D., Georgetown University (GU), Washington D.C. Zika Virus causes congenital defects, including microcephaly and is associated with Guillain-Barre syndrome, eningoencephalitis and myelitis in infected adult. […] Using a target-based approach, we hope to establish a screening paradigm to uncover novel, cell-active NS2B-NS3 protease (Zika Virus) specific inhibitors from NCATS' collection of small molecules using qHTS. […] Four assay panel was created to identify potential Zika Virus inhibitors. […]
# 384 well ZIKV-mCherry Assay: We have developed a new orthogonal imaging assay in 384-well plate format, which uses recombinant virus ZIKV-mCherry in Vero cells. […] The TIFFs were quantitated using the canned Multi Target Analysis protocol (GE Investigator Workstation software v3.7.2). […] A recombinant Zika viral infection was monitored in the Cy5 channel (cells) using a 2 microm collar dilation from the nuclear bitmap. mCherry objects with an average nuclear RFU intensity above 450 (3 stdev above mean negative control wells) were considered "mcherry positive" and data was analyzed by percent infection rate.
smiles,measurement,setting,value
CCCC1O[C@@H]2C[C@H]3[C@@H]4CCC5=CC(=O)C=C[C@]5(C)[C@H]4[C@@H](O)C[C@]3(C)[C@]2(C(=O)CO)O1 (some centres not stated),Potency,[1],inactive
CCCCOc1cc(C(=O)NCCN(CC)CC)c2ccccc2n1,Potency,[2],inactive
CC(C)C[C@H]1C(=O)N2CCC[C@H]2[C@]2(O)O[C@](NC(=O)[C@@H]3C=C4c5cccc6[nH]c(Br)c(c56)C[C@H]4N(C)C3)(C(C)C)C(=O)N12,Potency,[1],11.9 µM (active)
same,Potency,[3],inactive
same,Potency,[4],inactive
same,Potency,[5],inactive
Nc1ccn([C@@H]2O[C@H](CO)[C@@H](O)C2(F)F)c(=O)n1,Potency,[1],inactive
same,Potency,[2],inactive
same,outcome,[6],inactive
same,outcome,[7],inactive
Oc1ccc(O)cc1,Potency,[1],inactive
same,Potency,[2],inactive
CC(=O)O[C@H]1C[C@@H]2CC[C@@H]3[C@H](CC[C@@]4(C)[C@H]3C[C@H]([N+]3(C)CCCCC3)[C@@H]4OC(C)=O)[C@@]2(C)C[C@@H]1[N+]1(C)CCCCC1,Potency,[1],inactive
CCCCOc1ccc(C(=O)CCN2CCCCC2)cc1,Potency,[2],inactive
CNCCC(Oc1ccccc1C)c1ccccc1 (configuration not stated),Potency,[1],inactive
NCCc1ccn[nH]1,Potency,[2],inactive
CCCCCCCCCCCCCCCCOP(=O)([O-])OCC[N+](C)(C)C,Potency,[2],inactive
O=C1CCC(c2ccc(-n3ccnc3)cc2)=NN1,Potency,[1],inactive
N[C@@H](Cc1cnc[nH]1)C(=O)O,Potency,[1],inactive
"Cc1c2oc3c(C)ccc(C(=O)N[C@@H]4C(=O)N[C@H](C(C)C)C(=O)N5CCC[C@H]5C(=O)N(C)CC(=O)N(C)[C@@H](C(C)C)C(=O)O[C@@H]4C)c3nc-2c(C(=O)N[C@@H]2C(=O)N[C@H](C(C)C)C(=O)N3CCC[C@H]3C(=O)N(C)CC(=O)N(C)[C@@H](C(C)C)C(=O)O[C@@H]2C)c(N)c1=O (I: T[dV]P[Sar][NMeV] / II: T[dV]P[Sar][NMeV]; ester I:1-I:C, II:1-II:C; linker I:N-II:N via Actinocin(9to1))",Potency,[1],27.1 µM (active)
same,Potency,[3],inactive
same,Potency,[4],inactive
same,Potency,[2],inactive
same,Potency,[5],inactive
COC(=O)[C@H]1[C@H]2C[C@H]3c4[nH]c5ccccc5c4CCN3C[C@H]2CC[C@@H]1O,Potency,[1],inactive
C1CCc2nnnn2CC1,Potency,[1],inactive
same,Potency,[2],inactive
Nc1cc(Cl)c(NC2=NCCN2)c(Cl)c1,Potency,[1],inactive
CCCn1c(=O)[nH]c(=O)c2[nH]cnc21,Potency,[1],inactive
CCC(NC(C)C)C(O)c1ccc(O)c(O)c1 (configuration not stated),Potency,[1],inactive
COc1cc(NS(C)(=O)=O)ccc1Nc1c2ccccc2nc2ccccc12,Potency,[1],29.9 µM (active)
COc1c(C)c2c(c(O)c1C/C=C(\C)CCC(=O)O)C(=O)OC2,Potency,[1],24.1 µM (active)
same,Potency,[2],inactive
same,outcome,[8],inactive
CC(C)COC(=O)OCN1C(=O)CN(CCN2CC(=O)N(COC(=O)OCC(C)C)C(=O)C2)CC1=O,Potency,[1],inactive
C[C@@H]1C(=O)NC2=Nc3cccc(Cl)c3CN21,Potency,[1],inactive
CC(CCc1ccccc1)NCC(O)c1ccc(O)c(C(N)=O)c1 (configuration not stated),Potency,[1],26.7 µM (active)
same,outcome,[6],inactive
same,outcome,[7],inactive
COc1cc2c(cc1O)CC[C@@H]1[C@@H]2CC[C@]2(C)[C@@H](O)CC[C@@H]12,Potency,[1],inactive
CC1(C)CCC(NC(=O)[C@@H](N)CCC(=O)O)CC1,Potency,[1],inactive
CC[C@H](C)C(=O)O[C@H]1CCC=C2C=C[C@H](C)[C@H](CC[C@@H]3C[C@@H](O)CC(=O)O3)[C@H]21,Potency,[1],inactive
O=C(O)c1cc2cc(Cc3cccnc3)ccc2o1,Potency,[1],inactive
O=C(Nc1ccc(Oc2ccc(Cl)cc2)c(Cl)c1)c1cc(I)cc(I)c1O,Potency,[3],13.6 µM (active)
same,Potency,[4],21.5 µM (active)
same,Potency,[2],14.1 µM (active)
same,Potency,[9],6.31 µM (active)
same,Potency,[10],11.2 µM (active)
same,Potency,[5],20 µM (active) and 3.93 µM (active)
CC(C)(C)CC(C)(C)c1ccc(OCCOCC[N+](C)(C)Cc2ccccc2)cc1,Potency,[1],inactive
same,Potency,[2],inactive
same,outcome,[6],inactive
same,outcome,[7],inactive
CNCCC=C1c2ccccc2CCc2ccccc21,Potency,[1],inactive
N[C@H](CO)C(=O)O,Potency,[1],inactive
same,Potency,[2],inactive
Cc1onc(-c2c(Cl)cccc2Cl)c1C(=O)N[C@@H]1C(=O)N2[C@@H]1SC(C)(C)[C@@H]2C(=O)O,Potency,[2],inactive
CC(Cc1ccccc1)(NC(=O)CN)c1ccccc1 (configuration not stated),Potency,[2],inactive
C=C1C(=C/C=C2\CCC[C@]3(C)[C@@H]([C@H](C)/C=C/[C@@H](O)C4CC4)CC[C@@H]23)C[C@@H](O)C[C@@H]1O,Potency,[2],inactive
CC(=O)Oc1ccc2c(c1)CC[C@@H]1[C@@H]2CC[C@]2(C)[C@@H](O)CC[C@@H]12,Potency,[2],inactive
C[N+]1(CCCCC[N+]2(C)CCCC2)CCCC1,Potency,[1],inactive
CN1C2CCC1CC(OC(=O)c1c[nH]c3ccccc13)C2 (configuration not stated),Potency,[1],inactive
